Experimental data from PubChem BioAssay AID720690 (Broad Institute, 2013).
Measured potencies and affinities stand elsewhere. The source made the active and inactive calls.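 How the source made its calls: active means every repeat run showing a signal drop whose fitted half-maximal concentration is at most twice the top tested concentration; inconclusive means repeat runs disagree, or flat partial drop, or poor fit; inactive means the rest.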

Experiment: HEK293T cytotoxicity, dose response, cytotoxicity control for miR-122 modulator project, cell-based, activator set, cherry-pick (AID 720690)
Settings: HEK293T viability, CellTiter-Glo luminescence, 48 h; series mostly up to 26 µM

Row | Structure (SMILES) | outcome
1 | Fc1ccccc1-c1nc(-c2ccncc2)no1 | inactive
2 | C=CCc1ccccc1OCC(O)CN1CCN(CCN2C(=O)c3cccc4cccc(c34)C2=O)CC1 (stereo unspecified) | inactive
3 | NS(=O)(=O)c1ccc(Nc2nc(-c3cccnc3)cs2)cc1 | inactive
4 | CC(C)c1ccc(CNC(=O)CSCC(=O)Nc2ccc3ccccc3c2)cc1 | inactive
5 | CCCNC(=O)Nc1ccc2c(c1)C(=O)N(C)[C@@H]1CC[C@H](CC(=O)O)O[C@H]1CO2 | inactive
6 | O=C(C1CC1)N(CCN(C(=O)C1CC1)c1ccccc1)c1ccccc1 | inactive
7 | CNC(=O)C[C@H]1CC[C@H]2[C@H](COc3ccc(NC(=O)c4cccc(OC)c4)cc3C(=O)N2C)O1 | inactive
8 | COc1ccc(C(O)(CC(C)C)C(CN2CCOCC2)c2ccccc2)cc1 (stereo unspecified) | inactive
9 | CN1C(=O)c2cc(NC(=O)c3ccc(F)cc3)ccc2OC[C@@H]2O[C@@H](CC(=O)O)CC[C@@H]21 | inactive
10 | Cc1cnc(NC(=O)c2cc3c(C)nn(-c4ccccc4)c3s2)s1 | inactive
11 | COc1cc(NC(=O)c2c(F)c(F)c(F)c(F)c2F)c(OC)cc1Cl | inactive
12 | Cc1cc(C)cc(Oc2ccc(NC(=O)C3CC=CCC3C(=O)O)cc2)c1 (stereo unspecified) | inactive
13 | C[C@@H]1CN([C@H](C)CO)S(=O)(=O)c2ccc(C3=CCCCC3)cc2O[C@@H]1CN(C)C(=O)Cc1ccncc1 | inactive
14 | CCCNC(=O)C[C@@H]1CC[C@@H]2[C@H](COc3ccc(NC(=O)c4cc(F)cc(F)c4)cc3C(=O)N2C)O1 | inactive
15 | CCc1nc2sc(C)c(C)c2c(=O)n1CCO | inactive
16 | CNC(=O)C[C@@H]1CC[C@@H]2[C@@H](COc3ccc(NC(=O)c4cccc(OC)c4)cc3C(=O)N2C)O1 | inactive
